Only some compounds are listed: those with a hit (about 6.5% of all), similar ones and a draw of the others.
Spn MK inh = S. pneumoniae MK inhibitors, primary screen, biochemical, PK/LDH-coupled NADH absorbance | inhibition, % at 10 µM | actives 0.48% (n = 65,000) | AID 555, 2006 | purified MK, PK/LDH-coupled NADH absorbance 340 nm | mevalonate kinase [Streptococcus pneumoniae D39];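 active = ranked among the strongest by inhibition in the single 10 µM screen, a fixed top-ranked set picked for dose follow-up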
PMK inhibit = S. pneumoniae PMK inhibitors, primary screen, biochemical, mevalonate pathway, pilot trial included. inhibition, % at 10 µM. actives 0.49% (n = 65,000). AID 539, 2006. phosphomevalonate kinase (Streptococcus pneumoniae D39). purified PMK, PK/LDH-coupled NADH absorbance 340 nm;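 active = top-ranked compounds by inhibition in the single 10 µM screen, taking a fixed number of the strongest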;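 also: 0% = full reaction with DMSO carrier and 100% = background rate without enzyme reaction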
Autofluor 339 = intrinsic fluorescence of library compounds, ex339/em460 – biochemical, MLSMR library, data from DPM-DC assay, artefact control, profiling panel; compound autofluorescence, ex339/em460 nm, NADH buffer; stronger effect = higher value; 1 = no-compound wells, NADH background; actives 5.5% (n = 65,000); fluorescence fold increase at 10 µM;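 active = at 10 µM, mean starting fluorescence two-fold or more over control wells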;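 also: signal is the first read of a kinetic run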
Abs 340nm = compound light absorbance at 340 nm, profiling panel, artefact control, biochemical, MLSMR library, data from PS, PMK, MK assays; compound absorbance at 340 nm, fold over control; fold change at 10 µM; 65,000 tested, under 10 active;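 active = at 10 µM dose, initial 340 nm absorbance at least 2 fold that of control wells; inactive = change under 2 fold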;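 also: initial absorbance extrapolated from kinetic A340 decline of NADH oxidation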
DPM-DC inhibit = S. pneumoniae DPM-DC inhibitors, primary screen, biochemical, PK/LDH-coupled NADH fluorescence; diphosphomevalonate decarboxylase (Streptococcus pneumoniae D39); purified DPM-DC; calls only at 10 µM; actives 0.49% (n = 65,000);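 active = the 320 compounds with the highest percent inhibition in the single-dose primary screen, excluding strongly autofluorescent ones, cut at about 32% in these data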;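 also: kinetic rate of NADH fluorescence loss reporting ADP formed by the decarboxylase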
NADH coupling = inhibitors of PK/LDH coupling enzymes, profiling panel, artefact control, biochemical, MLSMR library | coupled PK/LDH NADH assays, four targets | IC50, µM (top dose mostly 10 µM), inactives show at the highest dose inhibition | actives 0.02% (n = 65,000) | AID 774, 2007;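 active = single-dose screening hits from any of four coupled enzyme assays that gave an IC50 when retested across doses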;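 also: the DPM-DC format reads NADH fluorescence rather than 340 nm absorbance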
* hit, by the source's call; i = inactive; . = no result shown; + = active, no number.

SMILES	Spn MK inh	PMK inhibit	Autofluor 339	Abs 340nm	DPM-DC inhibit	NADH coupling
COC(=O)c1ccc(S(=O)(=O)N(Cc2cc3cc4c(cc3[nH]c2=O)OCO4)C2CCCCC2)cc1	10.0	2.0	3.57*	1.04	.	6.0%
O=C1CC(c2ccc(Cl)c(Cl)c2)CC(O)=C1C=NCCN1CCNCC1 (stereo not drawn)	1.0	0.0	1.1	1.06	i	0.0%
CCOC(=O)c1cnc2c(C)cccc2c1NCc1ccco1	12.0	0.0	1.43	1.11	i	8.0%
Cc1cc(F)ccc1S(=O)(=O)Nc1c(C)n(C)n(-c2ccccc2)c1=O	5.0	2.0	0.98	1.02	i	2.0%
Cn1c(C(=O)N2COCC2(C)C)cc2c(=O)n3ccccc3nc21	8.0	10.0	5.01*	1.12	.	9.0%
Cn1c(=O)c2[nH]c(Nc3ccccc3)nc2n(C)c1=O	2.0	0.0	1.1	1.05	i	1.0%
CCN(CC)c1cc(C)c2cc(NC(=O)CNC(C)=O)ccc2n1	13.0	0.0	2.2*	1.13	.	7.0%
CCn1c(=O)c(-[n+]2ccccc2)c(O)c2ccccc21	12.0	14.0	1.09	1.04	i	9.0%
O=c1c2c(nc3cc(-c4ccc(F)cc4)[nH]n13)CCCC2	12.0	7.0	1.8	1.03	i	9.0%
Cc1noc(C)c1COC(=O)c1ccc(-c2nc3ccccc3s2)s1	2.0	1.0	3.96*	1.07	i	1.0%
Cc1cccn2c(=O)c3cc(C(=O)NC4CCCCC4)c(=N)n(CCN4CCOCC4)c3nc12	0.0	9.0	1.1	1	i	3.0%
CCC1C(=O)n2nc(-c3ccccc3)cc2N=C1C (stereo not drawn)	3.0	15.0	2.05*	0.99	i	6.0%
CCN(CC)CCNC(=O)c1cc2c(=O)n(C)c3ccccc3c2n1C	3.0	0.0	1.73	1.06	i	4.0%
Cc1noc(C)c1CSc1nnc(-c2ccncc2)n1-c1cccc(Cl)c1C	0.0	25.0*	1.04	0.99	i	2.0%
COc1cccc(CN2CCN(C(=O)c3cccc4ccccc34)CC2)c1OC	7.0	9.0	1.12	1.04	i	5.0%
CCOC(=O)c1sc2nc(N3CCOCC3)c3c(c2c1N)CCN(C)C3	0.0	0.0	3.74*	1.24	.	0.0%
CCOC(=O)c1c(NC(=O)c2ccoc2C)sc2c1CCC2	13.0	0.0	2.24*	1.01	.	6.0%
CCSc1nc(-c2ccc(OC)cc2)ccc1C#N	2.0	0.0	2*	1.01	i	1.0%
CS(=O)(=O)N1CCN(C(=O)c2cc(-c3cccs3)nc3ccccc23)CC1	11.0	3.0	3.86*	1.14	.	7.0%
CCCCNC(=O)c1cc2c(=O)n3cccc(C)c3nc2n(Cc2ccncc2)c1=N	4.0	8.0	3.66*	1.07	.	6.0%
C=C1CSc2nc(=O)c3c4c(sc3n21)CCC4	0.0	0.0	1.13	1.07	i	0.0%
N#Cc1nc(Cc2cccc3ccccc23)oc1NCc1ccc(F)cc1	9.0	1.0	1.09	1.01	i	3.0%
Cc1[nH]nc(-c2ccc(O)c(C)c2O)c1-c1cnn(-c2ccccc2)c1	9.0	9.0	1.05	1.01	i	2.0%
CN(Cc1ccccc1)c1oc(-c2ccco2)nc1C#N	16.0	17.0	3.94*	1.03	.	17.0%
COC(=O)c1ccccc1NC(=O)c1ccc(-c2ccccc2F)o1	6.0	10.0	2.21*	1.03	.	2.0%
SMILES	Spn MK inh	PMK inhibit	Autofluor 339	Abs 340nm	DPM-DC inhibit	NADH coupling
COc1ccc(S(=O)(=O)N2CCC(C(=O)NCc3ccccn3)CC2)cc1Cl	5.0	3.0	1.09	1.05	i	3.0%
Cc1ccc2cc3c(NC(=O)c4ccco4)nn(CC(C)C)c3nc2c1	2.0	3.0	3.9*	1.02	.	3.0%
c1csc(CSc2nnc3sc4ccccc4n23)c1	3.0	9.0	1.11	1.04	i	4.0%
Cc1ccc(-c2nn(CC(=O)NCCN3CCOCC3)c(=O)c3ccccc23)cc1	3.0	6.0	1.14	1.06	i	3.0%
CCN(CC)CCN(Cc1cc2cc3c(cc2[nH]c1=O)OCCO3)C(=O)NC1CCCCC1	8.0	16.0	3.81*	1.08	.	12.0%
CCOCCCn1c(=N)c(C(=O)NCc2ccc3c(c2)OCO3)cc2c(=O)n3cccc(C)c3nc21	12.0	10.0	2.74*	1.05	i	17.0%
CC(=O)Nc1ccc(S(=O)(=O)NCCN2CCOCC2)cc1	0.0	1.0	1.07	1.04	i	0.0%
COc1cccc2c3c(c(C)nc12)CC(C)O3 (stereo not drawn)	6.0	3.0	3.67*	1	.	5.0%
Cc1cc(Nc2ccccc2)nc(-c2ccccc2O)n1	2.0	9.0	2.17*	1.12	i	4.0%
c1ccc(CCNc2ncnc3nc[nH]c23)cc1	0.0	5.0	1.11	1.05	i	3.0%
CCOC(=O)c1sc(C)c2c1NC(C)(c1cccs1)NC2=O (stereo not drawn)	8.0	12.0	2.97*	1.01	.	4.0%
Nc1ccc2nn(-c3cccc4ccccc34)nc2c1	2.0	1.0	2.19*	1.11	.	2.0%
CCOC(=O)N/C(N)=N/c1nc2ccccc2s1	2.0	2.0	1.11	1.04	i	1.0%
CCN1CCCC1CNC(=O)c1cc2c(-c3cccc(OC)c3)nn(C)c2s1 (stereo not drawn)	7.0	9.0	4.98*	1.04	.	8.0%
Cc1nc(N2CCN(C(=O)c3ccc(Cl)cc3)CC2)c(C#N)c2c1COC(C)(C)C2	2.0	8.0	2.31*	1.03	.	5.0%
CCn1c(=O)c2cc(C(=O)NCCN3CCOCC3)sc2c2ccccc21	3.0	3.0	2.12*	1.14	.	3.0%
COc1ccc(-c2nnc(-c3cccs3)o2)cc1OC	10.0	0.0	2.47*	1.04	.	3.0%
N#Cc1c(-c2ccccc2)cc(-c2ccco2)c(C#N)c1N	8.0	0.0	2.26*	1.06	.	4.0%
COc1ccc(C(CC(=O)O)NC(=O)OC(C)(C)C)cc1 (stereo not drawn)	2.0	0.0	1.02	1.03	i	1.0%

Bioassay records as filed in PubChem.
